Reference: PubChem BioAssay
Values without a mark were called inactive. The source made the active and inactive calls.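 The calls were made as follows: active = compound that reduces growth-factor-driven endothelial tube area in a mixed cell culture, no cutoff stated; inactive = the rest.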

test: inhibition of endothelial tube formation, primary screen, imaging, VEGF stimulated, CD31 staining, tube area, NPC library (AID 1117340); details: VEGF-stimulated ADSC/ECFC co-culture, at 10 µM, hits give high values

SMILES	tube area decrease
NC(=O)CC[C@@H]1NC(=O)[C@H](Cc2ccccc2)NC(=O)[C@H](Cc2ccc(O)cc2)NC(=O)CCSSC[C@@H](C(=O)N2CCC[C@H]2C(=O)N[C@@H](CCCN=C(N)N)C(=O)NCC(N)=O)NC(=O)[C@H](CC(N)=O)NC1=O	3.9%
NCCNc1ccc(NCCN)c2c1C(=O)c1ccncc1C2=O	91.4% (active)
O=C(O)Cc1ccccc1Oc1ccc(Cl)cc1Cl	3.2%
Cc1ccc(C(C)C)c(O)c1	15.5%
CCN1/C(=C/C=C/c2sc3ccccc3[n+]2CC)Sc2ccccc21	-349%
CCc1cc2cc(OC)c(OC)cc2c(Cc2ccccc2)n1	18.5%
C=C(C)C(=O)OCC(O)CO (centres undefined)	-13.7%
CCCCCCCCCCCC(=O)OCC(O)CO (centres undefined)	14.2%
CN1CCN(C(=O)C2CCCCC2)CC1	-5.2%
CC(=O)O[C@H]1C[C@@H]2CC[C@H]3[C@H]4C[C@H]([N+]5(C)CCCCC5)[C@@H](OC(C)=O)[C@@]4(C)CC[C@@H]3[C@@]2(C)C[C@H]1[N+]1(C)CCCCC1	9.9%
NS(=O)(=O)c1ccc(N2CCCCS2(=O)=O)cc1	5.1%
NC(=O)NS(=O)(=O)c1ccc(Cl)cc1	-14.2%
CCOC(=O)c1cccc(N)c1	-29.7%
CCCCCCCCCCCCCCCCCC(=O)[O][Al]	-3.5%
C[C@H](CCC(=O)O)[C@H]1CC[C@H]2[C@@H]3CC[C@@H]4C[C@H](O)CC[C@]4(C)[C@@H]3C[C@H](O)[C@]12C	0%
O=C(CCOCCOCCOCCOCCC(=O)Nc1c(I)cc(I)c(C(=O)O)c1I)Nc1c(I)cc(I)c(C(=O)O)c1I	-12%
CC(CC(C#N)(c1ccccc1)C(C)C)N(C)C (centres undefined)	1.3%
CNC(=O)c1cnn(-c2nc(N)c3ncn([C@@H]4O[C@H](CO)[C@@H](O)[C@H]4O)c3n2)c1	20.4%
O=C(O)c1cc(=O)c2c3nc4ccccc4oc-3cc(=O)c2[nH]1	16.6%
Cc1oc(=O)oc1COC(=O)[C@@H]1N2C(=O)[C@@H](NC(=O)[C@H](N)c3ccccc3)[C@H]2SC1(C)C	-10.3%

SMILES	tube area decrease
CCCCCCCCCCCCCC[N+](C)(C)C	110% (active)
COc1cc2c(cc1OC)CN(C(=O)[C@H](C)N[C@@H](CCc1ccccc1)C(=O)O)[C@H](C(=O)O)C2	14.8%
CCOC(=O)c1cccnc1	-7.8%
Cc1cc(CC(=O)O)c(C)n1-c1ccc(Cl)cc1	1.3%
CCOC(=O)C(C#N)=C(c1ccccc1)c1ccccc1	2.6%
CC1CCCCN1CCCOC(=O)c1ccc(OC2CCCCC2)cc1 (centres undefined)	-14.7%
NC(=S)N/N=C/c1cccnc1	-13.5%
C[C@@H](N)C(=O)O	15.4%
C[N+]1(CC2COC(c3ccccc3)(c3ccccc3)O2)CCCCC1 (centres undefined)	-12.8%
O=C(O)CNC(=O)c1ccccc1	-7.6%
CC(CSC(=O)c1ccccc1)C(=O)N1C[C@@H](Sc2ccccc2)C[C@H]1C(=O)O (some centres undefined)	-27%
O=C(O)c1ccccc1S	13.4%
CC[N+](CC)(CC)CCOC(=O)C(C1CCCC1)C1CCCC1	8.3%
O=C(O)[C@@H]1C(=CCO)O[C@@H]2CC(=O)N12	0.5%
N[C@@H](Cc1cc(I)c(O)c(I)c1)C(=O)O	26.5%
Cc1cc(O)c(C)c(C)c1O	-1.3%
CC(C)=CCC/C(C)=C/CC/C(C)=C/CCC(=O)OC/C=C(\C)CCC=C(C)C	-4.6%
O=C(/C=C/c1ccc(O)c(O)c1)O[C@@H]1C[C@@](OC(=O)/C=C/c2ccc(O)c(O)c2)(C(=O)O)C[C@@H](O)[C@@H]1O	8.1%
CCO[C@@H]1O[C@H](C(COCc2ccccc2)OCc2ccccc2)[C@H](OCc2ccccc2)[C@H]1O (some centres undefined)	28.6%
